Compound activity (PubChem)
Hits are enriched below; roughly 0.28% of the tested compounds scored in any of these assays.
hcGAS inh: blocks human cGAS activity | Q8N884 | AID 1259398 | recombinant h-cGAS, ATP depletion, Kinase-Glo luminescence | inhibition, % at 12.5 µM | 290,000 compounds, 0.081% hits;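 note: 0% = vehicle reaction and 100% = reaction without DNA for no activity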
Target sequence (Q8N884 whole entry, looked up): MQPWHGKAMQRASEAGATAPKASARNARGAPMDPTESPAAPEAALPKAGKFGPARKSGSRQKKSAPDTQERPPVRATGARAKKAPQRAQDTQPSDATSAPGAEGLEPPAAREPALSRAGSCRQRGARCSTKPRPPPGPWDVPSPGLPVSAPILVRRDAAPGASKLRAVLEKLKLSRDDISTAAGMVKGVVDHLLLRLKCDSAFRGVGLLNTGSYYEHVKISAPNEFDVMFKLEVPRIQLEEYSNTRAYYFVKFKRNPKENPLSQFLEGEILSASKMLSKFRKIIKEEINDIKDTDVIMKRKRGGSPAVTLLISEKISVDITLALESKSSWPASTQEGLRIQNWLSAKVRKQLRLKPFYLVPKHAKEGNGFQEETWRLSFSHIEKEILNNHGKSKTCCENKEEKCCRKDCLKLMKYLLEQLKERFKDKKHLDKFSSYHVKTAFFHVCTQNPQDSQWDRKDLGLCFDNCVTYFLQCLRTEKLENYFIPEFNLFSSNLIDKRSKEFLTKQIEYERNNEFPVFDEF
mcGAS lum: blocks mouse cGAS activity | recombinant cGAS, Kinase-Glo ATP depletion luminescence | inhibition, % at 12.5 µM | 160,000 compounds, 0.15% hits;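 note: 0% = negative control wells and 100% = reference inhibitor with no enzyme activity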
NPYLR7 ag: mosquito NPYLR7 agonism; HEK293T NPYLR7/Galpha15, GCaMP6s calcium fluorescence; 270,000 compounds, 0.15% hits; activation, % at 10 µM; in the data active = activation above about 40%;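 note: 0% = vehicle and 100% = reference agonist at the receptor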
* = called active by the depositor; nt = no result given; ! = not confirmed by another sample. Cut-off read from the data, not from the text of the source, unless noted: active = inhibition above about 40%; inactive = the rest.

SMILES	hcGAS inh	mcGAS lum	NPYLR7 ag
Cc1ccc(CN(Cc2ccc3c(c2)OCO3)C(=O)CN(CC2CCCO2)C(=O)Nc2ccc(F)cc2F)o1 (stereo not drawn)	-4	-3	12
COc1cccc(CN(C(=O)c2cccc(F)c2)C2CC2)c1OCc1nc(CO)cs1	-9	-7	-6
COc1cc(OC)c(C2=NOC3(CC(=O)N(c4cccc(Cl)c4)C3=O)C2)cc1OC (stereo not drawn)	-7	nt	83*
C=CCC1=CC(=Cc2c(N)n3nc(Cc4cccs4)sc3nc2=O)C=C(OC)C1=O	2	nt	95*
Cc1cc(NC(=O)NNc2ccc(S(=O)(=O)C(F)F)cc2)no1	-13	nt	13
CC1(C)COCCN1C(=O)Cc1c[nH]c2ccccc12	0	nt	-1
COC(=O)C1CC2CCCCC2N1C(=O)c1cc(C)nc2cc(F)ccc12 (stereo not drawn)	-4	nt	10
CSCCC(C(=O)O)N1C(=O)/C(=C/c2ccc(C)cc2)SC1=S (stereo not drawn)	-1	29	-5
N#CC(C#N)=C1C=C2C=C(N3CCCCC3)CCC2CC1 (stereo not drawn)	-12	-5	116*
Cc1ccc(C(=O)Nc2ccc3c(c2)C(=O)c2ccccc2C3=O)cc1	-8	nt	-1
CC(C)n1cc(C(=O)N2CCN(C(=O)Cc3cccs3)CC2)c2nn(-c3ccccc3)c(=O)c-2c1	-2	-9	-6
CCCCCc1ccc(C(=O)NCc2nnc(SCc3ccccc3)n2-c2ccc([N+](=O)[O-])cc2)cc1	-3	-3	-1
CCC(Oc1ccccc1)C(=O)N1CCC2(CCc3ccccc32)CC1 (stereo not drawn)	-4	nt	8
O=C(CSc1ncnc2c1nnn2Cc1ccccc1F)NCc1ccccc1	-5	3	17
COc1ccccc1-c1cc(C(=O)NCCN2CCCCC2)nc2cc(-c3ccc(Cl)cc3)nn12	-1	-6	14
COc1cc(C(=O)N2CCCN(c3c(-c4ccc(OC)c(OC)c4)cnc4ncnn34)CC2)cc(Cl)n1	-10	-9	-2
O=C(CSc1nc(=O)n(CCCO)c2c1CCCC2)Nc1cccc([N+](=O)[O-])c1	-6	47*	-3
COc1ccc2c(c1)OCC(C=C(C#N)S(=O)(=O)c1ccc(Br)cc1)=C2	-6	nt	93*
COc1ccc(-c2c(C)nn(-c3ccccc3)c2C)c(C(=O)NCc2ccc3ccccc3c2-c2ccccc2)c1	-6	-5	4
Cc1cc(N2CCN(C(=O)Nc3ccccc3Br)CC2)nc(-c2cccc(C(F)(F)F)c2)n1	-7	-5	-2
Cc1cc(O)c(CN2CCOCC2)c2c1C(=O)/C(=C/c1cc3ccccc3o1)O2	-1	-3	28
COc1ccc(OCC(O)CN(CCC(C)C)Cc2cccc(OC)c2)cc1 (stereo not drawn)	-1	79*	25
COCCN(CC(=O)N(Cc1ccc(F)cc1)Cc1ccc(C)s1)C(=O)c1ccc(OC)cc1	-2	-4	0
O=C1CSC(=S)N1N=Cc1ccc([N+](=O)[O-])o1	4	59*	3
CCOc1cc(C=C2SC(=S)N(c3ccc(OC)cc3)C2=O)ccc1O	-7	-6	-4
SMILES	hcGAS inh	mcGAS lum	NPYLR7 ag
CCN1CCc2c(sc(NC(=O)c3ccco3)c2-c2nc3ccccc3s2)C1	38	39	9
Cn1c(=O)n(Cc2ccccc2F)c(=O)c2c1nc1n2CCCN1Cc1ccccc1	-8	-5	0
Cc1ccc(-c2ccc(/C=N\Nc3nc4nonc4nc3Nc3ccc(Br)cc3)o2)cc1Cl	3	84*	-2
O=C1/C(=C/c2cc3cc(Br)ccc3o2)Oc2c1ccc(O)c2CN1CCN(CCO)CC1	-2	-3	72*
O=C(O)CN(CC(=O)O)Cc1cc2c(-c3ccccc3C(=O)O)c3cc(CN(CC(=O)O)CC(=O)O)c(=O)cc-3oc2cc1O	-3	-1	nt
CS(=O)(=O)CCN(Cc1c(F)cccc1F)C1CCCC1	-5	-11	9
CC(=O)N1CCc2c(sc(NC(=O)Cc3ccccc3)c2-c2nc3ccccc3s2)C1	-5	nt	3
Cc1cccc(-c2nc(C)c(C(C)C)c(N3CCN(C(=O)c4cc(C(F)(F)F)cc(C(F)(F)F)c4)CC3)n2)c1	-11	-4	6
COc1cccc(CCC(=O)N2CCC(n3c(C)nc4ccc(C)cc43)CC2)c1	-1	-5	-4
COc1cccc(OC)c1OCCCOc1ccc(Br)cc1Cl	-5	nt	-6
CCc1nc2n(n1)C(=O)C(C(c1cccc(C(F)(F)F)c1)N1CCN(CCO)CC1)S2 (stereo not drawn)	-3	1	-2
CC[n+]1c(-c2ccccc2)c2cc(N)ccc2c2ccc(N)cc21	56*!	nt	-5
O=C1CSC(=S)N1N=Cc1cc(Br)c(O)c(Br)c1	43*	60*	67*
CC(C)(C)c1ccc(-c2nc3ccc(Cl)cn3c2NCc2ccccc2)cc1	-6	-7	-4
CN(c1cc(Cl)nc(N)n1)C1CCN(c2ccccc2)C1=O (stereo not drawn)	-9	nt	10
CC1=NN(c2cccc(C(=O)O)c2)C(=O)/C1=C\c1ccc(-c2ccccc2C(=O)O)o1	-6	64*	-4
CCOC(=O)C(C#N)=CNc1nc(C(C)=O)cs1	53*	64*	4
COc1cc([N+](=O)[O-])ccc1N1C(=O)C2C3C=CC(C3=C(C)C)C2C1=O (stereo not drawn)	5	nt	2
COc1ccc(-c2cc3c(cn2)nc(NCc2ccccc2)n3C)c(C)c1	-2	-5	-2
